Reference: PubChem BioAssay AID1159580 (chemical genetic matrix, 2015)
“And” between values parts separate entries of the source, which are not always exact repeats. Equal entries are not always repeated. Screen size: about 5,500 compounds; about 2,000 (36%) were called active. About 18% were inconclusive and are not listed. No stated cut-off is given here; in the data, active means normalized growth mostly below about 0.91 (no sharp cut-off); inconclusive means no clear call, values can overlap the other calls; inactive means mostly above about 0.92. The list shows a part of the results.

Experiment: chemical genetic growth profiling, strain panel (AID 1159580);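 further: tested at 20 µM; growth read once vehicle control cultures reached saturation at 30 °C; 1 = growth at the plate median or of vehicle wells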
Settings: growth OD
[1] = S. cerevisiae deletion strains, locus YBR229C, strain ROT2, stronger effect = lower value
[2] = S. cerevisiae deletion strains, locus YDL101C, strain DUN1, stronger effect = lower value
[3] = S. cerevisiae deletion strains, locus YDR150W, strain NUM1, stronger effect = lower value
[4] = S. cerevisiae deletion strains, locus YEL061C, strain CIN8, stronger effect = lower value
[5] = S. cerevisiae deletion strains, locus YGR229C, strain SMI1, stronger effect = lower value
[6] = S. cerevisiae deletion strains, locus YHR030C, strain SLT2, stronger effect = lower value
[7] = S. cerevisiae deletion strains, locus YJR043C, strain POL32, stronger effect = lower value
[8] = S. cerevisiae deletion strains, locus YLR039C, strain RIC1, stronger effect = lower value
[9] = S. cerevisiae deletion strains, locus YLR262C, strain YPT6, stronger effect = lower value
[10] = S. cerevisiae deletion strains, locus YMR263W, strain SAP30, stronger effect = lower value
[11] = S. cerevisiae deletion strains, locus YMR307W, strain GAS1, stronger effect = lower value
[12] = S. cerevisiae deletion strains, locus YPL055C, strain LGE1, stronger effect = lower value
[13] = S. cerevisiae deletion strains, locus YPL241C, strain CIN2, stronger effect = lower value
[14] = S. cerevisiae strains, strain wild type, stronger effect = lower value

O=C(COC(=O)c1ccccc1Nc1ccccc1)c1ccc(Cl)cc1
normalized growth (S. cerevisiae deletion strains, locus YAL013W, strain DEP1, stronger effect = lower value): 0.978 (inactive)
normalized growth [1]: 0.99 (inactive)
normalized growth (S. cerevisiae deletion strains, locus YCL061C, strain MRC1, stronger effect = lower value): 0.993 (inactive)
normalized growth [2]: 0.986 (inactive)
normalized growth [3]: 0.9 (inactive)
normalized growth [4]: 0.993 (inactive)
normalized growth (S. cerevisiae deletion strains, locus YGR078C, strain PAC10, stronger effect = lower value): 0.982 (inactive)
normalized growth [5]: 0.98 (inactive)
normalized growth [6]: 1.01 (inactive)
normalized growth (S. cerevisiae deletion strains, locus YHR087W, strain rtc3, stronger effect = lower value): 0.974 (inactive)
normalized growth (S. cerevisiae deletion strains, locus YJL187C, strain SWE1, stronger effect = lower value): 0.997 (inactive)
normalized growth [7]: 0.98 (inactive)
normalized growth (S. cerevisiae deletion strains, locus YJR075W, strain HOC1, stronger effect = lower value): 1 (inactive)
normalized growth (S. cerevisiae deletion strains, locus YKL190W, strain CNB1, stronger effect = lower value): 0.988 (inactive)
normalized growth [8]: 0.944 (inactive)
normalized growth (S. cerevisiae deletion strains, locus YLR058C, strain SHM2 (second series), stronger effect = lower value): 0.992 (inactive)
normalized growth (S. cerevisiae deletion strains, locus YLR085C, strain ARP6, stronger effect = lower value): 1.02 (inactive)
normalized growth [9]: 0.987 (inactive)
normalized growth (S. cerevisiae deletion strains, locus YML094W, strain GIM5, stronger effect = lower value): 0.956 (inactive)
normalized growth (S. cerevisiae deletion strains, locus YMR219W, strain ESC1, stronger effect = lower value): 0.988 (inactive)
normalized growth [10]: 0.927 (inactive)
normalized growth [11]: 0.987 (inactive)
normalized growth (S. cerevisiae deletion strains, locus YNL153C, strain GIM3, stronger effect = lower value): 0.993 (inactive)
normalized growth (S. cerevisiae deletion strains, locus YNL298W, strain CLA4 (second series), stronger effect = lower value): 1 (inactive)
normalized growth (S. cerevisiae deletion strains, locus YNL322C, strain KRE1, stronger effect = lower value): 0.966 (inactive)
normalized growth (S. cerevisiae deletion strains, locus YNR030W, strain Alg12, stronger effect = lower value): 0.99 (inactive)
normalized growth (S. cerevisiae deletion strains, locus YOL006C, strain TOP1, stronger effect = lower value): 0.964 (inactive)
normalized growth [12]: 0.921 (inactive)
normalized growth [13]: 0.9 (inactive)
normalized growth (S. cerevisiae deletion strains, locus YPR135W, strain CTF4, stronger effect = lower value): 1.01 (inactive)
normalized growth [14]: 0.985 (inactive)

CNc1ccccc1C(=O)O
normalized growth (S. cerevisiae deletion strains, locus YBR021W, strain FUR4, stronger effect = lower value): 0.955 (inactive)
normalized growth [1]: 1 (inactive)
normalized growth (S. cerevisiae deletion strains, locus YCL029C, strain bik1, stronger effect = lower value): 1.01 (inactive)
normalized growth (S. cerevisiae deletion strains, locus YDL035C, strain GPR1, stronger effect = lower value): 1.02 (inactive)
normalized growth (S. cerevisiae deletion strains, locus YDL074C, strain BRE1, stronger effect = lower value): 1.03 (inactive)
normalized growth [2]: 1.02 (inactive)
normalized growth (S. cerevisiae deletion strains, locus YDL185W, strain tfp1, stronger effect = lower value): 1 (inactive)
normalized growth (S. cerevisiae deletion strains, locus YDL192W, strain arf1, stronger effect = lower value): 0.996 (inactive)
normalized growth (S. cerevisiae deletion strains, locus YDR101C, strain arx1, stronger effect = lower value): 1 (inactive)
normalized growth [3]: 0.997 (inactive)
normalized growth (S. cerevisiae deletion strains, locus YDR162C, strain NBP2, stronger effect = lower value): 1.05 (inactive)
normalized growth (S. cerevisiae deletion strains, locus YDR318W, strain mcm21, stronger effect = lower value): 0.998 (inactive)
normalized growth (S. cerevisiae deletion strains, locus YDR388W, stronger effect = lower value): 1 (inactive)
normalized growth (S. cerevisiae deletion strains, locus YDR502C, strain sam2, stronger effect = lower value): 1.02 (inactive)
normalized growth [4]: 1 (inactive)
normalized growth (S. cerevisiae deletion strains, locus YER110C, stronger effect = lower value): 1.02 (inactive)
normalized growth (S. cerevisiae deletion strains, locus YER155C, strain BEM2, stronger effect = lower value): 0.973 (inactive)
normalized growth (S. cerevisiae deletion strains, locus YER167W, strain BCK2, stronger effect = lower value): 1 (inactive)
normalized growth (S. cerevisiae deletion strains, locus YGL078C, strain dbp3, stronger effect = lower value): 0.981 (inactive)
normalized growth (S. cerevisiae deletion strains, locus YGL086W, strain mad1, stronger effect = lower value): 0.989 (inactive)
normalized growth (S. cerevisiae deletion strains, locus YGL248W, strain PDE1, stronger effect = lower value): 1.03 (inactive)
normalized growth (S. cerevisiae deletion strains, locus YGR135W, strain pre9, stronger effect = lower value): 1 (inactive)
normalized growth [5]: 1 (inactive)
normalized growth (S. cerevisiae deletion strains, locus YGR252W, strain gcn5, stronger effect = lower value): 1.02 (inactive)
normalized growth [6]: 1.01 (inactive) and 0.862 (inactive)
normalized growth (S. cerevisiae deletion strains, locus YHR079C, strain IRE1 (second series), stronger effect = lower value): 0.986 (inactive)
normalized growth (S. cerevisiae deletion strains, locus YHR079C, strain IRE1, stronger effect = lower value): 0.873 (inactive)
normalized growth (S. cerevisiae deletion strains, locus YHR094C, strain hxt1, stronger effect = lower value): 1 (inactive)
normalized growth (S. cerevisiae deletion strains, locus YHR129C, strain ARP1, stronger effect = lower value): 1.01 (inactive)
normalized growth (S. cerevisiae deletion strains, locus YHR200W, strain rpn10, stronger effect = lower value): 1.01 (inactive)
normalized growth (S. cerevisiae deletion strains, locus YIL066C, strain RNR3, stronger effect = lower value): 1.04 (inactive)
normalized growth (S. cerevisiae deletion strains, locus YIL073C, strain SPO22, stronger effect = lower value): 1.09 (inactive)
normalized growth (S. cerevisiae deletion strains, locus YIL125W, strain kgd1, stronger effect = lower value): 0.969 (inactive)
normalized growth (S. cerevisiae deletion strains, locus YIR030C, strain dcg1, stronger effect = lower value): 1.01 (inactive)
normalized growth (S. cerevisiae deletion strains, locus YJL095W, strain BCK1, stronger effect = lower value): 1.05 (inactive) and 0.875 (active)
normalized growth (S. cerevisiae deletion strains, locus YJL134W, strain LCB3, stronger effect = lower value): 1 (inactive)
normalized growth (S. cerevisiae deletion strains, locus YJL168C, strain set2, stronger effect = lower value): 0.996 (inactive)
normalized growth (S. cerevisiae deletion strains, locus YJL187C, strain SWE1 (second series), stronger effect = lower value): 1.02 (inactive)
normalized growth [7]: 1.01 (inactive)
normalized growth (S. cerevisiae deletion strains, locus YJR066W, strain TOR1, stronger effect = lower value): 0.842 (inactive)
normalized growth (S. cerevisiae deletion strains, locus YKL009W, strain mrt4, stronger effect = lower value): 0.972 (inactive)
normalized growth (S. cerevisiae deletion strains, locus YKL068W, stronger effect = lower value): 0.967 (inactive)
normalized growth (S. cerevisiae deletion strains, locus YKL085W, strain MDH1 (second series), stronger effect = lower value): 0.985 (inactive)
normalized growth (S. cerevisiae deletion strains, locus YKL085W, strain MDH1, stronger effect = lower value): 0.985 (inactive)
normalized growth (S. cerevisiae deletion strains, locus YKR001C, strain vps1, stronger effect = lower value): 1 (inactive)
normalized growth [8]: 1.03 (inactive)
normalized growth (S. cerevisiae deletion strains, locus YLR058C, strain SHM2, stronger effect = lower value): 1.02 (inactive)
normalized growth (S. cerevisiae deletion strains, locus YLR102C, strain apc9, stronger effect = lower value): 1 (inactive)
normalized growth (S. cerevisiae deletion strains, locus YLR113W, strain HOG1, stronger effect = lower value): 0.78 (active)
normalized growth [9]: 1.06 (inactive)
normalized growth (S. cerevisiae deletion strains, locus YLR268W, strain sec22, stronger effect = lower value): 0.993 (inactive)
normalized growth (S. cerevisiae deletion strains, locus YLR330W, strain CHS5, stronger effect = lower value): 1.02 (inactive)
normalized growth (S. cerevisiae deletion strains, locus YLR342W, strain FKS1 (second series), stronger effect = lower value): 1.02 (inactive)
normalized growth (S. cerevisiae deletion strains, locus YLR371W, strain rom2, stronger effect = lower value): 0.995 (inactive)
normalized growth (S. cerevisiae deletion strains, locus YLR418C, strain cdc73, stronger effect = lower value): 1.08 (inactive)
normalized growth (S. cerevisiae deletion strains, locus YML016C, strain PPZ1, stronger effect = lower value): 1.01 (inactive)
normalized growth (S. cerevisiae deletion strains, locus YML032C, strain rad52, stronger effect = lower value): 1.02 (inactive)
normalized growth (S. cerevisiae deletion strains, locus YML124C, strain tub3, stronger effect = lower value): 1.01 (inactive)
normalized growth (S. cerevisiae deletion strains, locus YMR078C, strain ctf18, stronger effect = lower value): 1 (inactive)
normalized growth (S. cerevisiae deletion strains, locus YMR223W, strain ubp8, stronger effect = lower value): 1.01 (inactive)
normalized growth [10]: 1.02 (inactive)
normalized growth [11]: 1.08 (inactive)
normalized growth (S. cerevisiae deletion strains, locus YNL067W, strain RPL9B, stronger effect = lower value): 1.01 (inactive)
normalized growth (S. cerevisiae deletion strains, locus YNL183C, strain NPR1, stronger effect = lower value): 0.822 (active)
normalized growth (S. cerevisiae deletion strains, locus YNL233W, strain BNI4, stronger effect = lower value): 1.02 (inactive)
normalized growth (S. cerevisiae deletion strains, locus YNL250W, strain rad50, stronger effect = lower value): 0.994 (inactive)
normalized growth (S. cerevisiae deletion strains, locus YNL271C, strain bni1, stronger effect = lower value): 0.989 (inactive)
normalized growth (S. cerevisiae deletion strains, locus YNL298W, strain CLA4, stronger effect = lower value): 1.01 (inactive)
normalized growth (S. cerevisiae deletion strains, locus YNL307C, strain MCK1, stronger effect = lower value): 0.993 (inactive)
normalized growth (S. cerevisiae deletion strains, locus YNR052C, strain pop2, stronger effect = lower value): 1 (inactive)
normalized growth (S. cerevisiae deletion strains, locus YOL012C, strain htz1): 1.68 (inactive)
normalized growth (S. cerevisiae deletion strains, locus YOL147C, strain pex11, stronger effect = lower value): 0.999 (inactive)
normalized growth (S. cerevisiae deletion strains, locus YOR061W, strain CKA2, stronger effect = lower value): 1.01 (inactive)
normalized growth (S. cerevisiae deletion strains, locus YOR069W, strain VPS5, stronger effect = lower value): 1.01 (inactive)
normalized growth (S. cerevisiae deletion strains, locus YOR136W, strain idh2, stronger effect = lower value): 1.01 (inactive)
normalized growth (S. cerevisiae deletion strains, locus YOR144C, strain elg1, stronger effect = lower value): 0.994 (inactive)
normalized growth (S. cerevisiae deletion strains, locus YOR184W, strain ser1, stronger effect = lower value): 1.01 (inactive)
normalized growth (S. cerevisiae deletion strains, locus YOR231W, strain MKK1, stronger effect = lower value): 0.884 (inactive)
normalized growth (S. cerevisiae deletion strains, locus YOR316C, strain cot1, stronger effect = lower value): 1.01 (inactive)
normalized growth [12]: 1.04 (inactive)
normalized growth [13]: 0.999 (inactive)
normalized growth (S. cerevisiae deletion strains, locus YPL256C, strain CLN2, stronger effect = lower value): 0.838 (inactive)
normalized growth (S. cerevisiae deletion strains, locus YPR119W, strain clb2, stronger effect = lower value): 0.995 (inactive)
normalized growth (S. cerevisiae deletion strains, locus YPR141C, strain kar3, stronger effect = lower value): 0.968 (inactive)
normalized growth (S. cerevisiae deletion strains, locus YPR163C, strain tif3, stronger effect = lower value): 0.998 (inactive)
normalized growth (S. cerevisiae deletion strains, locus YPR167C, strain met16, stronger effect = lower value): 1.02 (inactive)
normalized growth (S. cerevisiae deletion strains, strain wtn01, stronger effect = lower value): 1.01 (inactive)
normalized growth [14]: 1.01 (inactive)
